From PubChem BioAssay (NCATS)
Inconclusive results are not listed. Activity calls are given as the source filed them. Calls follow the shape of the dose curve; as a rule, active = well fitted curve in the direction sought with a large enough effect; inconclusive = small, poorly fitted or top-dose-only effect, or another doubt; inactive = no such curve, though single readings can be large; an effect the other way counts as inactive or inconclusive.

Key:
[1] = qHTS of pediatric cancer cell lines to identify multiple opportunities for drug repurposing: Primary screen for SJ-GBM2 cells (AID 1347091); settings: SJ-GBM2 viability, CellTiter-Glo luminescence, 48 h; series mostly up to 46 µM; also: potency is read from the fitted curve at half-maximal effect
Method in brief: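 Cell viability, CellTiter-Glo luminescence; 500-1,000 cells/well, 8- or 11-point titration, 48 h compound exposure at 37 degrees C, 5% CO2. Controls: DMSO neutral, bortezomib 2.3 µM final as positive.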

[2] = qHTS of pediatric cancer cell lines to identify multiple opportunities for drug repurposing: Primary screen for SK-N-MC cells (AID 1347093); settings: SK-N-MC viability, CellTiter-Glo luminescence, 48 h; series mostly up to 46 µM; also: potency is read from the fitted curve at half-maximal effect
Method in brief: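 Metabolically active cells were quantified by ATP-dependent luminescence (CellTiter-Glo, 15 min at room temperature) following 48 h treatment. Cells had been plated at 500-1,000 per well and settled for 5 h beforehand.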

[3] = qHTS of pediatric cancer cell lines to identify multiple opportunities for drug repurposing: Primary screen for NB-EBc1 cells (AID 1347095); settings: NB-EBc1 neuroblastoma viability, CellTiter-Glo luminescence, 48 h; series mostly up to 46 µM; also: potency is read from the fitted curve at half-maximal effect
Method in brief: (§1)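 CRCs from 8- or 11-point titrations (lowest final 0.59 nM NPC, 0.78 nM MIPE). Cell viability: CellTiter-Glo after 48 h incubation, 15 min room-temperature development, luminescence imaging.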

[4] = qHTS of pediatric cancer cell lines to identify multiple opportunities for drug repurposing: Primary screen for Saos-2 cells (AID 1347097); settings: Saos-2 viability, CellTiter-Glo ATP luminescence, 48 h; series mostly up to 46 µM; also: nearly all actives have a fitted effect of over 40% in size; also: potency is read from the fitted curve at half-maximal effect
Method in brief: as §1

[5] = qHTS of pediatric cancer cell lines to identify multiple opportunities for drug repurposing: Primary screen for NB1643 cells (AID 1347099); settings: NB1643 neuroblastoma viability, CellTiter-Glo luminescence, 48 h; series mostly up to 46 µM; also: nearly all actives have a fitted effect of over 50% in size; also: potency is read from the fitted curve at half-maximal effect
Method in brief: as §1

[6] = qHTS of pediatric cancer cell lines to identify multiple opportunities for drug repurposing: Primary screen for U-2 OS cells (AID 1347096); settings: U-2 OS viability, CellTiter-Glo luminescence, 48 h; series mostly up to 46 µM; also: nearly all actives have a fitted effect of over 50% in size
Method in brief: (§2)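 Cells (500-1,000/well) rested 5 h, then received compounds for 48 h; metabolically active cells were measured by CellTiter-Glo luminescence. Final concentrations spanned up to 46 µM (MIPE, 11-point) or 0.59 nM-46 µM (NPC, 8-point) in primary screens, 11-point in follow-ups.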

[7] = qHTS of pediatric cancer cell lines to identify multiple opportunities for drug repurposing: Primary screen for SK-N-SH cells (AID 1347098); settings: SK-N-SH viability, CellTiter-Glo luminescence, 48 h; series mostly up to 57 µM; also: nearly all actives have a fitted effect of over 65% in size; also: potency is read from the fitted curve at half-maximal effect
Method in brief: as §2

[8] = qHTS of pediatric cancer cell lines to identify multiple opportunities for drug repurposing: Primary screen for BT-37 cells (AID 1347094); settings: BT-37 viability, CellTiter-Glo luminescence, 48 h; series mostly up to 57.3 µM; also: potency is read from the fitted curve at half-maximal effect
Method in brief: as §1

[9] = qHTS of pediatric cancer cell lines to identify multiple opportunities for drug repurposing: Primary screen for A673 cells (AID 1347092); settings: A673 Ewing sarcoma viability, CellTiter-Glo ATP luminescence, 48 h; series mostly up to 46 µM; also: nearly all actives have a fitted effect of over 45% in size; also: potency is read from the fitted curve at half-maximal effect
Method in brief: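 A673 cells (500-1,000 cells/well in growth media) were pre-incubated 5 h at 37 degrees C, then exposed to compounds for 48 h. Viability was read as CellTiter-Glo luminescence; concentration-response curves came directly from the primary screen.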

SMILES	Potency [1]	Potency [2]	Potency [3]	Potency [4]	Potency [5]	Potency [6]	Potency [7]	Potency [8]	Potency [9]
O=C(O)CCC=CCC[C@@H]1[C@H](N2CCCCC2)[C@@H](O)C[C@@H]1OCc1ccc(-c2ccccc2)cc1	inactive	26.4 µM (active)	inactive	inactive	5.9 µM (active)	–	–	–	–
C=C1c2cccc(O)c2C(O)=C2C(=O)[C@@]3(O)C(O)=C(C(N)=O)C(=O)[C@@H](N(C)C)[C@@H]3[C@@H](O)[C@H]12	inactive	–	inactive	–	23.5 µM (active)	inactive	–	–	–
COc1cc2c(cc1OC)[C@@H]1Cc3ccc(OC)c(OC)c3CN1CC2	inactive	inactive	–	inactive	–	inactive	–	–	–
OCCn1cc(-c2ccc3c(c2)CCC3=NO)c(-c2ccncc2)n1	inactive	–	inactive	inactive	11.8 µM (active)	inactive	19.2 µM (active)	–	–
CC(C)(OCc1nn(Cc2ccccc2)c2ccccc12)C(=O)O	inactive	26.4 µM (active)	11.8 µM (active)	inactive	–	–	30.4 µM (active)	inactive	–
CC(=O)Nc1cccc(-n2c(=O)n(C3CC3)c(=O)c3c(Nc4ccc(I)cc4F)n(C)c(=O)c(C)c32)c1	inactive	7.43 µM (active)	–	–	–	–	3.41 µM (active)	–	–
CC(=O)NCCC(=O)N[C@@H](CCC(N)=O)C(=O)N[C@@H](CO)C(=O)N[C@@H](CCC(N)=O)C(=O)N[C@@H](CCC(N)=O)C(=O)N[C@H](C(=O)N[C@@H](Cc1ccccc1)C(=O)N[C@]1(C)CCCCCCC=CCCC[C@@](C)(C(=O)N[C@@H](CCC(N)=O)C(=O)N[C@@H](CC(N)=O)C(N)=O)NC(=O)[C@H](CC(C)C)NC(=O)[C@H](CC(C)C)NC(=O)[C@@H](CCCNC(=N)N)NC(=O)[C@H](Cc2c[nH]c3ccccc23)NC(=O)[C@H](CC(C)C)NC(=O)[C@H](CC(N)=O)NC1=O)[C@H](C)O	inactive	inactive	inactive	inactive	–	inactive	inactive	–	–
C[C@@H](O[C@H]1OCCN(Cc2n[nH]c(=O)[nH]2)[C@@H]1c1ccc(F)cc1)c1cc(C(F)(F)F)cc(C(F)(F)F)c1	23.5 µM (active)	–	23.5 µM (active)	26.4 µM (active)	23.5 µM (active)	inactive	–	27.3 µM (active)	–
CCCCc1ccc(NS(=O)(=O)c2ccc(C)c(C(=O)N3CCN(c4cccc(C)c4C)CC3)c2)cc1	20.9 µM (active)	23.5 µM (active)	–	–	23.5 µM (active)	inactive	–	–	–
Oc1ccc(C=Cc2cc(O)cc(O)c2)cc1	18.7 µM (active)	11.8 µM (active)	–	29.6 µM (active)	–	–	–	21.7 µM (active)	–
O=C1NC(=O)C(=Cc2ccc(-c3ccc(F)cc3O)o2)S1	–	23.5 µM (active)	5.26 µM (active)	–	–	–	–	–	–
CC(C)c1onc(-c2c(Cl)cccc2Cl)c1COc1ccc(C=Cc2cccc(C(=O)O)c2)c(Cl)c1	–	16.6 µM (active)	–	inactive	inactive	inactive	–	–	–
CC(O)=C(C#N)C(=O)Nc1ccc(C(F)(F)F)cc1	–	4.69 µM (active)	4.18 µM (active)	–	–	inactive	–	–	18.7 µM (active)
CC(C)N(CCCNC(=O)Nc1ccc(C(C)(C)C)cc1)C[C@H]1O[C@@H](n2cc(Br)c3c(N)ncnc32)[C@H](O)[C@H]1O	–	–	inactive	–	–	inactive	24.1 µM (active)	24.3 µM (active)	18.7 µM (active)
O=C(O)c1ccc(O)c2ncc(N3CCOCC3)cc12	–	18.7 µM (active)	20.9 µM (active)	23.5 µM (active)	23.5 µM (active)	–	30.4 µM (active)	–	–
COc1c(C)c2c(c(O)c1CC=C(C)CCC(=O)O)C(=O)OC2	–	1.18 µM (active)	0.743 µM (active)	inactive	–	–	–	1.53 µM (active)	–
C[C@H](c1ccc(F)cc1CCCC(=O)O)N(c1cc(F)ccc1F)S(=O)(=O)c1ccc(Cl)cc1	–	3.72 µM (active)	inactive	–	–	inactive	19.2 µM (active)	–	18.7 µM (active)
c1ccc(-c2oc3ncnc(NC[C@@H]4CCCO4)c3c2-c2ccccc2)cc1	–	–	–	29.6 µM (active)	2.64 µM (active)	–	24.1 µM (active)	–	23.5 µM (active)
CCC(=C(c1ccc(O)cc1)c1ccc(OCCNC)cc1)c1ccccc1	–	–	–	18.7 µM (active)	23.5 µM (active)	–	34.1 µM (active)	–	37.2 µM (active)
O=C1CN2Cc3c(ccc(Cl)c3Cl)N=C2N1	–	–	–	inactive	–	inactive	–	–	–
O=C(Nc1ccccc1)Nc1ccc(-c2ccc(C(=O)[C@H]3CCC[C@H]3C(=O)O)cc2)cc1	–	1.87 µM (active)	inactive	inactive	inactive	inactive	–	–	11.8 µM (active)
O=c1[nH]c(=O)n([C@H]2C[C@@H](O)[C@@H](CO)O2)cc1C(F)(F)F	–	3.72 µM (active)	18.7 µM (active)	inactive	–	inactive	inactive	3.06 µM (active)	3.72 µM (active)
Cc1cc(CS(=O)(=O)c2ccccc2)cc(OCc2ccc(CN3CCC[C@H]3CO)cc2)c1	–	2.64 µM (active)	inactive	–	14.8 µM (active)	inactive	–	–	5.9 µM (active)
CN(C(Cc1ccc(OS(=O)(=O)c2cccc3cnccc23)cc1)C(=O)N1CCN(c2ccccc2)CC1)S(=O)(=O)c1cccc2cnccc12 (stereo unspecified)	–	0.418 µM (active)	–	–	–	–	–	inactive	18.7 µM (active)

SMILES	Potency [1]	Potency [2]	Potency [3]	Potency [4]	Potency [5]	Potency [6]	Potency [7]	Potency [8]	Potency [9]
CN(C)N=Nc1nc[nH]c1C(N)=O	–	2.64 µM (active)	inactive	inactive	–	inactive	inactive	–	inactive
C[C@@H]1[C@H](C)CC[C@]2(C(=O)O)CC[C@]3(C)C(=CC[C@@H]4[C@@]5(C)CC[C@H](O)C(C)(C)[C@H]5CC[C@]43C)[C@@H]12	–	0.429 µM (active)	13.6 µM (active)	9.59 µM (active)	–	inactive	17.5 µM (active)	inactive	–
C[C@H]1[C@H](O)O[C@@H]2O[C@@]3(C)CC[C@@H]4[C@H](C)CC[C@@H]1[C@@]24OO3	–	1.05 µM (active)	3.72 µM (active)	2.96 µM (active)	5.9 µM (active)	–	–	3.85 µM (active)	7.43 µM (active)
COc1cc([C@H]2Oc3cc([C@H]4Oc5cc(O)cc(O)c5C(=O)[C@H]4O)ccc3O[C@H]2CO)ccc1O	–	20.9 µM (active)	–	inactive	–	–	–	–	23.5 µM (active)
COc1cc2ncnc(Nc3cc(Br)c(O)c(Br)c3)c2cc1OC	–	0.0066 µM (active)	–	20.9 µM (active)	1.32 µM (active)	–	–	–	0.0118 µM (active)
O=C(Nc1cccc(Cl)c1)Nc1ncc(CCNc2ncnc3ccsc23)s1	–	–	–	2.96 µM (active)	–	inactive	–	–	14.8 µM (active)
Cc1cccc(Nc2nc(N[C@@H]3CCCC[C@H]3N)ncc2C(N)=O)c1	–	6.62 µM (active)	inactive	8.33 µM (active)	–	–	27.1 µM (active)	–	–
CC[C@H](CC#N)OC(=O)N[C@@H](C)c1cccc(NC(=O)Nc2ccc(-c3cnco3)c(OC)c2)c1	–	0.59 µM (active)	0.296 µM (active)	18.7 µM (active)	0.743 µM (active)	–	inactive	–	0.743 µM (active)
CCc1cccc(CC)c1NC(=O)N1Cc2[nH]nc(NC(=O)c3ccc(N4CCN(C)CC4)cc3)c2C1	–	0.833 µM (active)	inactive	1.18 µM (active)	inactive	–	6.07 µM (active)	–	–
CCC(=C(CC)c1ccc(O)cc1)c1ccc(O)cc1	–	4.18 µM (active)	5.9 µM (active)	–	9.35 µM (active)	inactive	7.64 µM (active)	21.7 µM (active)	18.7 µM (active)
O=C1Nc2ccc(I)cc2C1=Cc1cc(Br)c(O)c(Br)c1	–	8.33 µM (active)	–	inactive	inactive	inactive	inactive	inactive	14.8 µM (active)
O=[N+]([O-])c1ccc(Nc2ccccc2-c2ccccc2)c2nonc12	–	29.6 µM (active)	23.5 µM (active)	–	23.5 µM (active)	inactive	inactive	inactive	–
CCn1c(-c2nonc2N)nc2cncc(CNC3CCNCC3)c21	–	inactive	–	11.8 µM (active)	–	inactive	24.1 µM (active)	inactive	14.8 µM (active)
CN(C)S(=O)(=O)c1ccc2c(c1)C(=Cc1cc3c([nH]1)CCCC3)C(=O)N2	–	3.72 µM (active)	–	–	–	–	3.83 µM (active)	–	–
CCOc1ccccc1N=Nc1c(C)[nH]n(-c2nc(-c3ccccc3)cs2)c1=O	–	0.209 µM (active)	inactive	–	1.18 µM (active)	inactive	–	inactive	–
Cc1ccc(NC(=O)c2ccc(CN3CCN(C)CC3)cc2)cc1Nc1nc(-c2cccnc2)cs1	–	–	inactive	–	inactive	–	–	–	11.8 µM (active)
O=C(C=Cc1ccc(O)cc1)c1ccc(O)cc1O	–	37.2 µM (active)	–	18.7 µM (active)	13.2 µM (active)	–	6.07 µM (active)	–	–
Nc1ccn([C@@H]2O[C@H](CO)[C@@H](O)[C@H]2O)c(=O)n1	–	–	33.2 µM (active)	–	–	–	inactive	0.0077 µM (active)	0.0235 µM (active)
Cc1cc(C(C)Nc2ccccc2)c2nc(N3CCOCC3)cc(=O)n2c1 (stereo unspecified)	–	0.132 µM (active)	inactive	–	–	inactive	–	–	0.935 µM (active)
C[C@@H](NC(=O)c1ncnc(N)c1Cl)c1ncc(C(=O)Nc2cc(C(F)(F)F)c(Cl)cn2)s1	–	16.6 µM (active)	14.8 µM (active)	–	14.8 µM (active)	inactive	19.2 µM (active)	–	18.7 µM (active)
COc1cc2ncn(-c3cc(OCc4ccccc4S(C)(=O)=O)c(C#N)s3)c2cc1OC	–	13.2 µM (active)	inactive	–	–	inactive	–	inactive	23.5 µM (active)
COc1cc2c(cc1Cc1cccc(Cl)c1F)c(=O)c(C(=O)O)cn2[C@H](CO)C(C)C	–	–	–	–	23.5 µM (active)	–	inactive	13.7 µM (active)	–
COc1cc2c(cc1OC)CC(=O)N(CCCN(C)C[C@H]1Cc3cc(OC)c(OC)cc31)CC2	–	14.8 µM (active)	–	inactive	–	inactive	–	–	–
